Over roughly 8,300 sequences, “log2 fold change of degron read counts, EGFP-low vs EGFP+ sorted cells (limma voom), compound-induced degradation” has its median near -1.1; the highest 2% begin near 3.2. The sample holds the highest values, similar sequences and a random draw of the others, so the mix is not that of the screen.
T1: CRBN, Q96SW2
T1 chain: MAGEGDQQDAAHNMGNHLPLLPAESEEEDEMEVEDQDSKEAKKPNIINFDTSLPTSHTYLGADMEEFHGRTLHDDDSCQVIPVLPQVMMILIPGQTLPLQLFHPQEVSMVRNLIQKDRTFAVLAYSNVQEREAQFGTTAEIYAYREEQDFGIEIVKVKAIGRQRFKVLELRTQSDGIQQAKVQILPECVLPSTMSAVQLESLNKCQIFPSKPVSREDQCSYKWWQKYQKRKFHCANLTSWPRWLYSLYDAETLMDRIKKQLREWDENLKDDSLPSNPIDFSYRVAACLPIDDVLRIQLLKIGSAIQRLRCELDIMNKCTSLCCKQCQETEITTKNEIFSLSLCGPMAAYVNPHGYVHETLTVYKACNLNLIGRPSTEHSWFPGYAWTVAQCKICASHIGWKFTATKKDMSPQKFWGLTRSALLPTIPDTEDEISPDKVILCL


Target: T1, CRBN, Q96SW2
Assay: log2 fold change of degron read counts, EGFP-low vs EGFP+ sorted cells (limma voom), compound-induced degradation; higher = more compound-induced degradation of the degron-EGFP fusion; degrons are variants of IKZF1/3 zinc finger 2; compound dose not given here
Settings: Jurkat, 18 h
[1] = compound: compound 19 (5-tert-butyl-thalidomide)
[2] = compound: compound 22 (5-morpholino-thalidomide)
[3] = compound: compound 33 (diphenyl IMiD analogue)
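Note: pooled lentiviral library of zinc finger degron-EGFP fusions in mCherry-positive Jurkat cells, FACS-sorted after compound exposure, with degron abundance counted by next-generation sequencing.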

Row | Sequence | log2 fold change of degron read counts [1] | log2 fold change of degron read counts [2] | log2 fold change of degron read counts [3] | log2 fold change of degron read counts (compound: thalidomide)
1 | FCCEQCGAMFTQKGNLLRHIKL [46F_47C_49E_50Q_52G_53A_54M_55F_67L_, Q9UKT9] | -1.3 | -2.03 | -0.276 | -1.41
2 | FHCNVCGARFTQKGNLLRHIKL [46F_47H_49N_50V_52G_53A_54R_55F_67L_, Q9UKT9] | 0.139 | -0.199 | -0.986 | -1.05
3 | LNCPICGFLCTQKGNLLRHIKL [46L_47N_49P_50I_52G_53F_54L_55C_67L_, Q9UKT9] | -0.106 | 0.152 | 0.208 | 0.391
4 | FQCSVCGHDFTQKGNLLRHIKL [46F_47Q_49S_50V_52G_53H_54D_55F_67L_, Q9UKT9] | -3.43 | -3.8 | -3.18 | -3.17
5 | FICNQCGHFFTQKGNLLRHIKL [46F_47I_49N_50Q_52G_53H_54F_55F_67L_, Q9UKT9] | -2.52 | -2.59 | -2.06 | -2.52
6 | FKCEICGHFFTQKGNLLRHIKL [46F_47K_49E_50I_52G_53H_54F_55F_67L_, Q9UKT9] | -2.55 | -2.68 | -2.97 | -2.85
7 | FQCNVCGACFTQKGNLLRHIKL [46F_47Q_49N_50V_52G_53A_54C_55F_67L_, Q9UKT9] | -1.23 | 0.797 | 0.868 | 3.21
8 | LGCPICGFKCTQKGNLLRHIKL [46L_47G_49P_50I_52G_53F_54K_55C_67L_, Q9UKT9] | 3.67 | 1.98 | -0.000486 | 1.27
9 | LECPICGFKCTQKGNLLRHIKL [46L_47E_49P_50I_52G_53F_54K_55C_67L_, Q9UKT9] | 0.756 | -0.257 | 0.961 | 3.26
10 | LFCPICGFKCTQKGNLLRHIKL [46L_47F_49P_50I_52G_53F_54K_55C_67L_, Q9UKT9] | 2.81 | 2.98 | 1.2 | 1.42
11 | LHCPICGFKCTQKGNLLRHIKL [46L_47H_49P_50I_52G_53F_54K_55C_67L_, Q9UKT9] | 2.19 | 2.18 | 1.15 | 1.4
12 | LRCPICGFKCTQKGNLLRHIKL [46L_47R_49P_50I_52G_53F_54K_55C_67L_, Q9UKT9] | -0.023 | -0.151 | 0.993 | 1.4
13 | LVCPICGFKCTQKGNLLRHIKL [46L_47V_49P_50I_52G_53F_54K_55C_67L_, Q9UKT9] | 0.655 | 2.13 | 0.489 | 2.78
14 | LSCPICGFKCTQKGNLLRHIKL [46L_47S_49P_50I_52G_53F_54K_55C_67L_, Q9UKT9] | 2.15 | 1.87 | 0.118 | 1.77
15 | LQCPICGFKCTQKGNLLRHIKL [46L_47Q_49P_50I_52G_53F_54K_55C_67L_, Q9UKT9] | 0.793 | 2.43 | 0.554 | 3.4
16 | LDCPICGFKCTQKGNLLRHIKL [46L_47D_49P_50I_52G_53F_54K_55C_67L_, Q9UKT9] | 0.605 | 0.0419 | -0.53 | 2.02

Reference: the supplement of paper PMC12645437, “Orthogonal IMiD-Degron Pairs Induce Selective Protein Degradation in Cells” (ACS Chemical Biology, 2025)
